Test results published in PubChem BioAssay (EPA / NIEHS).
Results filed as inconclusive are left out. Active and inactive are the calls of the source. Rule for the calls, unless noted: active = hit-call score of the fitted dose curve at least 0.9, where 1 is the maximum; inactive = score below 0.9.

Experiments:
[1] = CCTE_Harrill_HTTr_CellCount_MCF7: CCTE's Cell Proliferation Assessment for the High-Throughput Transcriptomics (HTTr) Platform, Harrill Lab (AID 2284012; active = hit-call score of the fitted dose curve at least 0.9, where 1 is the maximum;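 note: count of Hoechst-stained nuclei per well by high-content imaging in MCF-7 cells; cells exposed to compound for six hours; intended direction is loss of nuclei count meaning fewer cells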)
Outline: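 Chemicals in eight-point dilution series are added to MCF-7 cells for six hours, nuclei are stained with Hoechst and imaged, and per-well nuclei counts are fitted in both directions relative to DMSO controls.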

[2] = CCTE_Shafer_MEA_acute_burst_number: CCTE's Neural Acute Assay for Single-Electrode Bursts, Shafer Lab (AID 2284013)
Outline: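 Rat cortical cultures, DIV 13/15; 40 min baseline, then 40 min with compound 0.03-40 uM, 37 C. Spikes: 300-5000 Hz band-pass, threshold 8x rms noise. Readout = % change in single-electrode bursts vs baseline, loss-of-signal fit.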

[3] = CCTE_Shafer_MEA_acute_burst_duration_mean: CCTE's Neural Acute Assay for Mean Burst Duration, Shafer Lab (AID 2284014);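 note: hits are decreases in mean burst duration relative to DMSO controls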
Outline: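 Primary rat cortical neurons on 16-electrode MEA wells, treated on DIV 13 or 15 with compound (0.03-40 uM; ≥3 wells each). 40-min baseline and 40-min exposure recordings at 37 C; percent change in mean burst duration per well versus DMSO.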

[4] = CCTE_Shafer_MEA_acute_per_burst_spike_number_mean: CCTE's Neural Acute Assay for Average Number of Spikes Per Burst, Shafer Lab (AID 2284015);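 note: hits are decreases in mean spikes per burst versus baseline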
Outline: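 Rat primary cortical neurons on 48-well MEAs (DIV 13 or 15) were treated with 0.03-40 uM compound at 37 C. Mean spikes per burst over 40 min were recorded before and after exposure and expressed as percent change from baseline, relative to DMSO.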

[5] = CCTE_Shafer_MEA_acute_interburst_interval_mean: CCTE's Neural Acute Assay for Mean Interburst Interval, Shafer Lab (AID 2284016);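 note: percent change of mean interburst interval versus each well's own pre-dose baseline; curves fitted for decrease in interburst interval relative to DMSO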
Outline: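 Rat primary cortical neurons on 48-well MEAs at DIV 13 or 15 were exposed acutely to 0.03-40 uM. Spikes detected at 8x rms noise, 37 C. Mean interburst interval from 40 min recordings expressed as percent change from 40 min pre-treatment baseline.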

[6] = CCTE_Shafer_MEA_acute_burst_percentage_mean: CCTE's Neural Acute Assay for Percentage of Spikes in a Burst, Shafer Lab (AID 2284017);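 for AC50: curve fitted for loss of signal so potency reflects decreased burst percentage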
Outline: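 Primary rat cortical neurons on 48-well MEA plates, treated on DIV 13 or 15 at 0.03-40 uM. Spikes detected at 8x rms noise at 37C; percent change from 40-min baseline to 40-min post-dose recording, fitted versus DMSO.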

[7] = CCTE_Shafer_MEA_acute_burst_percentage_std: CCTE's Neural Acute Assay for Standard Deviation of Burst Percentage, Shafer Lab (AID 2284018);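 note: fitted in the negative direction so actives lower burst percentage SD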
Outline: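 Primary rat cortical neurons on 16-electrode MEA wells were recorded 40 min at baseline (DIV 13 or 15), then 40 min after compound (0.03-40 uM), at 37 C. Well value is SD across electrodes of spikes-in-bursts/total spikes; endpoint is percent change, DMSO-referenced.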

[8] = CCTE_Shafer_MEA_acute_per_network_burst_spike_number_std: CCTE's Neural Acute Assay for Standard Deviation of Number of Spikes in a Network Burst, Shafer Lab (AID 2284020);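 note: fitted for decrease in spike-number SD versus DMSO so actives lower it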
Outline: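 Primary rat cortical neurons on 48-well MEAs (16 electrodes/well) recorded at DIV 13 or 15: 40-min baseline, then 40 min with compound (0.03-40 uM), 37 C. Value is percent change in SD of spikes per network burst, relative to DMSO.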

[9] = CCTE_Shafer_MEA_acute_per_network_burst_electrodes_number_mean: CCTE's Neural Acute Assay for Mean Number of Electrodes in a Network Burst, Shafer Lab (AID 2284021);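 note: curves fitted for decreases only so hits reduce electrodes per burst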
Outline: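 Readout: % change in mean electrodes active per network burst, post- vs pre-treatment, each well. Spikes detected at 8x rms noise after 300-5000 Hz band-pass; rat cortical cultures, DIV 13/15, compounds 0.03-40 uM, DMSO baseline.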

[10] = CCTE_Shafer_MEA_acute_network_burst_percentage: CCTE's Neural Acute Assay for Percentage of Network Bursts, Shafer Lab (AID 2284022);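 note: curves fitted for loss so actives lower network burst percentage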
Outline: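 Rat cortical cultures, DIV 13/15; 20 min equilibration, 40 min baseline, compound 0.03-40 uM, 40 min recording, 37 C. Spikes: 300-5000 Hz band-pass, threshold 8x rms noise. Readout: % change in network-burst spike fraction; loss direction vs DMSO.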

[11] = CCTE_Shafer_MEA_acute_cross_correlation_area: CCTE's Neural Acute Assay for Area of Cross Correlation, Shafer Lab (AID 2284024);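 note: area under pooled inter-electrode spike cross-correlation near zero lag as percent change from own baseline; curves fitted for loss of cross-correlation area so actives lower synchrony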
Outline: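 Rat cortical cultures, DIV 13/15, MEA; spikes detected at 8x rms noise (300-5000 Hz band-pass). Compound 0.03-40 uM, ≥3 wells each. Readout: % change in pooled inter-electrode cross-correlation area vs own baseline; DMSO negative control.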

[12] = CCTE_Shafer_MEA_acute_cross_correlation_HWHM: CCTE's Neural Acute Assay for Cross Correlation at Half Width at Half Maximum, Shafer Lab (AID 2284026);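 note: percent change per well from pre-dose baseline in spike cross-correlogram half width; hits are a decrease in cross-correlogram half width relative to DMSO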
Outline: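 Read-out: half width at half maximum of action-potential cross-correlogram, percent change versus pre-treatment baseline, fitted in loss direction against DMSO. Rat cortical cultures, DIV 13 or 15, dosed 0.03-40 uM, 40-min recordings at 37 C.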

[13] = CCTE_Shafer_MEA_acute_synchrony_index: CCTE's Neural Acute Assay for Synchrony, Shafer Lab (AID 2284027);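 note: fitted for loss of signal so actives lower synchrony relative to DMSO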
Outline: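 Readout is percent change in the unitless network synchrony index (0 low, 1 high) between a 40-min baseline and a 40-min recording in compound. Cultures were primary rat cortical neurons on MEAs, treated at 0.03-40 uM on DIV 13 or 15.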

[14] = CCTE_Shafer_MEA_dev_firing_rate_mean: CCTE's Neural Network Formation Assay for Mean Firing Rate, Shafer Lab (AID 2284031);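 note: AUC of well mean spike rate recorded on DIV 5 7 9 and 12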;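 for AC50: curve fitted for loss of firing so AC50 reflects decreased mean firing rate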
Outline: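 Rat primary cortical neurons were seeded on multielectrode arrays and treated from plating through day 12, with redosing at each feed. Spontaneous spiking was recorded four times; mean firing rate AUC was fitted downward against DMSO.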

[15] = CCTE_Shafer_MEA_dev_per_burst_spike_percent: CCTE's Neural Network Formation Assay for Percent of Spikes in a Burst, Shafer Lab (AID 2284032);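 for AC50: fitted as a decrease in burst spike percentage below DMSO baseline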
Outline: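 Rat primary cortical neurons on 16-electrode MEA wells, dosed from plating day 0 for 12 days with renewal on DIV 5 and 9; spikes-in-bursts percentage averaged over bursting electrodes, collapsed as AUC across days 5, 7, 9, 12; loss direction versus DMSO.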

[16] = CCTE_Deisenroth_AIME_384WELL_CTox_Active: Cytotoxicity Assessment (CTOX) in CCTE's 384-well Estrogen Receptor Transactivation Assay with AIME metabolic competence (metabolism positive), Deisenroth Lab (AID 2284037; active = hit-call score of the fitted dose curve at least 0.9, where 1 is the maximum;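 note: activity means signal loss indicating cell death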)
Outline: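 VM7Luc4E2 breast cells received medium pre-incubated 2 h with chemical over alginate microspheres holding induced male Sprague Dawley rat liver S9; viability read 24 h later by protease-substrate fluorescence. Loss of signal, bidirectional fit, 0.002–200 uM.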

[17] = CCTE_Deisenroth_AIME_384WELL_CTox_Inactive: Cytotoxicity Assessment (CTOX) in CCTE's 384-well Estrogen Receptor Transactivation Assay without AIME metabolic competence (metabolism negative), Deisenroth Lab (AID 2284039; active = hit-call score of the fitted dose curve at least 0.9, where 1 is the maximum;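 note: cell viability via live-cell protease substrate cleaved to fluorescent probe; cells exposed 24 h to medium preincubated 2 h with alginate-water beads without S9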)
Outline: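 VM7Luc4E2 cells, metabolism-negative arm: test chemicals (0.002–200 uM, 10 points) pre-incubated 2 h with alginate-water microspheres, then medium transferred to cells for 24 h. Viability read as protease-substrate cleavage to fluorescent probe; loss-of-signal, bidirectional fitting.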

[18] = CCTE_Deisenroth_AIME_96WELL_CTox_Active: Cytotoxicity Assessment (CTOX) in CCTE's 96-well Estrogen Receptor Transactivation Assay with AIME metabolic competence (metabolism positive), Deisenroth Lab (AID 2284028; active = hit-call score of the fitted dose curve at least 0.9, where 1 is the maximum)
Outline: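 Chemicals (0.002–200 uM) were first incubated 2 h with alginate-immobilized phenobarbital/beta-naphthoflavone-induced male rat liver S9; conditioned medium then went onto VM7Luc4E2 cells for 24 h, with viability read by protease-substrate fluorescence, fitted bidirectionally.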

[19] = molecular target: Estrogen receptor (Homo sapiens) (UniProt P03372); test: CCTE_Deisenroth_AIME_384WELL_LUC_Inactive: CCTE's 384-well Estrogen Receptor Transactivation Assay without AIME metabolic competence (ERTA luciferase; metabolism negative), Deisenroth Lab (AID 2284038; active = hit-call score of the fitted dose curve at least 0.9, where 1 is the maximum;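 note: hits raise estrogen receptor luciferase signal so potencies reflect agonists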)
Estrogen receptor (Homo sapiens), sequence (P03372 whole entry, looked up): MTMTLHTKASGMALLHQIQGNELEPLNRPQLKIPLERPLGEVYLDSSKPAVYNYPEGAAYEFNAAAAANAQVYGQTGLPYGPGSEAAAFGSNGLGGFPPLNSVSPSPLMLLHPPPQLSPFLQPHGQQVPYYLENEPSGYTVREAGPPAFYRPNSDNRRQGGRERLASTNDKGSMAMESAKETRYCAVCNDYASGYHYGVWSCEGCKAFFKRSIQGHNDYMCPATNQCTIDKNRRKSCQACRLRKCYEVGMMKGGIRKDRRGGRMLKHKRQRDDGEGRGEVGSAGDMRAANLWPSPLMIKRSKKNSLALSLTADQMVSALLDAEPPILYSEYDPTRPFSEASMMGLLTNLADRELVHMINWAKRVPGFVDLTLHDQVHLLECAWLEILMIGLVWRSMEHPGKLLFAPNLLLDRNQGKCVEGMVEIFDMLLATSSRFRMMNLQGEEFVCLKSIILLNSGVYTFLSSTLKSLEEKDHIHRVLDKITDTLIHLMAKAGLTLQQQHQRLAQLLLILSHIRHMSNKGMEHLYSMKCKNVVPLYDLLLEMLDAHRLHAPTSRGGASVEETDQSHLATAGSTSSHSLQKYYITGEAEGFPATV
Outline: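 Metabolism-negative mode: chemicals (10-point, 0.002–200 uM) held 2 h with alginate-water microspheres, then conditioned medium applied to VM7Luc4E2 cells for 24 h. Luciferase induction referenced to 17beta-estradiol.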

Measured: AC50

[Cl-].[Cl-].[Hg+2]
active: [3] 29.8 µM | [6] 20 µM | [9] 24.6 µM | [12] 29.3 µM | [13] 28.2 µM | [14] 0.911 µM | [15] 0.882 µM
not listed: [16] | [17] | [18] | [19]
inactive: all other assays above

CN(C)[C@@H]1C(=O)C(C(N)=O)=C(O)[C@@]2(O)C(=O)C3=C(O)c4c(O)cccc4[C@@](C)(O)[C@H]3C[C@@H]12
inactive: [1] | [14] | [15] | [16]
active: [17] 103 µM

CCCCOC(=O)c1ccccc1C(=O)OCc1ccccc1
active: [2] 2.71 µM | [4] 5 µM | [5] 3.83 µM | [6] 6.09 µM | [7] 5 µM | [8] 5 µM | [9] 5 µM | [10] 8.11 µM | [12] 6.42 µM | [13] 7.33 µM
inactive: [1] | [3] | [11] | [18] | [14] | [15]

[O-][Cl+]O
inactive: [14] | [15] | [16] | [19] | [17]

CCCCCCCCOC(=O)c1ccc(C(=O)OCCCCCCCC)c(C(=O)OCCCCCCCC)c1
inactive: [1] | [16] | [17]

O=C(Nc1ccccc1)c1ccccc1I
inactive: [17]
active: [19] 23.7 µM

Cc1cc(N=Nc2ccccc2C)ccc1N
inactive: [2] | [3] | [5] | [8] | [9] | [10] | [11]
active: [4] 20 µM | [6] 26.6 µM | [7] 28.9 µM | [12] 30.1 µM | [13] 28.7 µM | [16] 107 µM | [17] 103 µM

OCCCBr
inactive: [16] | [19] | [17]

O=[N+]([O-])C(Br)(CO)CO
inactive: [1] | [2] | [5] | [7] | [8] | [11] | [12]
active: [3] 30.4 µM | [4] 20 µM | [6] 30.2 µM | [9] 32 µM | [10] 35.8 µM | [13] 30.9 µM

O=C(N[C@H](c1ccccc1)[C@@H]1CN2CCC1CC2)c1c(Cl)ccc(C(F)(F)F)c1Cl
active: [2] 1.68 µM | [12] 18.5 µM
not listed: [14] | [15] | [17] | [18] | [19]
inactive: all other assays above

c1ccc(N=Nc2ccccc2)cc1
active: [5] 34.6 µM | [6] 26.8 µM | [7] 36.2 µM | [10] 5.14 µM
not listed: [14] | [15] | [18] | [19]
inactive: all other assays above

Cc1ccc(N)c(N)c1
active: [6] 20 µM | [10] 9.87 µM | [13] 20 µM
not listed: [14] | [15] | [18] | [19]
inactive: all other assays above

O=[N+]([O-])c1ccc(Oc2ccc(Cl)cc2Cl)cc1
active: [5] 4.1 µM | [6] 10.6 µM | [8] 10.8 µM | [9] 20 µM | [10] 20 µM | [12] 10.9 µM | [13] 10.9 µM
not listed: [14] | [15] | [18] | [19]
inactive: all other assays above
